Measurements as given in ChEMBL document CHEMBL1157539, “Thousands of chemical starting points for antimalarial lead identification” (Nature, 2010).

How the values were obtained:
Format in all cases: functional
[1] = tested on: Plasmodium falciparum; assay: GSK_TCMDC: Inhibition of Plasmodium falciparum 3D7 in whole red blood cells, using parasite LDH activity as an index of growth. Test compounds present at 2uM
[2] = tested on: Plasmodium falciparum; assay: GSK_TCMDC: Inhibition of Plasmodium falciparum Dd2 in whole red blood cells, using parasite LDH activity as an index of growth. Test compounds present at 2uM
[3] = tested on: HepG2; assay: GSK_TCMDC: Percent inhibition of human HepG2 cell line. Test compounds present at 10uM.

Structure (SMILES)	Inhibition [1]	Inhibition [2]	Inhibition [3]
N#Cc1cccc(C(=O)Nc2ccc(-c3nc4ccccc4[nH]3)cc2)c1	91%	38%	33%
O=C(NCc1cccc(C(F)(F)F)c1)c1ccc(-c2nc3cc(F)c(F)cc3[nH]2)cc1	97%	7%	0%
Cc1cc(C)cc(NC(=S)NCCCCN2CCN(c3cccc(Cl)c3)CC2)c1	88%	13%	11%
Cc1cccc(-c2nc(Nc3ccncc3)c3cc(N(C)C)ccc3n2)n1	98%	63%	5%
CCOC(=O)c1ccc(NC(=O)Nc2cccc(-c3ccc(-c4nc5cc(F)ccc5[nH]4)cc3)c2)cc1	100%	97%	40%
O=C(O)C(F)(F)F.O=c1cc(NCCCNCc2cn(S(=O)(=O)c3ccccc3)c3ccccc23)[nH]c2ccccc12	91%	29%	17%
O=C(Nc1cccc(-c2cccc(-c3nc4ccccc4[nH]3)c2)c1)c1csnn1	90%	27%	31%
CN/C(=N\O)NCCN(C)C.Cl	88%	0%	0%
CC(C)C[C@@H](CNC[C@H](CC(C)C)NC(=O)OC(C)(C)C)NC(=O)OC(C)(C)C	88%	58%	4%
O=C(O)C(=O)O.Oc1ccccc1CN1CCN(C(c2ccccc2)c2ccccc2)CC1	98%	90%	0%
Cc1ccc(-c2nc(N3CCN(C(=O)c4ccco4)CC3)c3ccccc3n2)cc1	90%	75%	0%
O=C(NCC1CN(Cc2ccc(N3CCCC3)o2)CCCO1)c1ccc2c(c1)OCO2.O=CO (stereo not given)	83%	70%	0%
COc1cc(CNCCCNc2nc3ncccc3[nH]2)c2[nH]cc(Br)c2c1	92%	3%	12%
COc1ccc(Nc2nccc(-c3cccc(NC(=O)c4cc5cc(F)ccc5[nH]4)c3)n2)cc1	92%	37%	3%
CC(C)(C)c1ccc(NC(=O)c2ccc(CN3CCCN(Cc4cccc(F)c4)CC3)cc2)cc1.O=C(O)C(F)(F)F	90%	8%	51%
O=C(c1cccc(-c2cccc(-c3nc4ccccc4[nH]3)c2)c1)N1CCCCC1CN1CCC(O)C1 (stereo not given)	100%	56%	66%
O=C(c1cc(-c2ccccc2O)on1)N1CCN(C(c2ccccc2)c2ccccc2)CC1	97%	88%	12%
Fc1cccc(COc2ccc(Nc3ncnc4cc(/C=C/[C@@H]5CCCN5)sc34)cc2Cl)c1	100%	56%	17%
Cc1cccc(C)c1CNc1ccnc2ccccc12.Cl	92%	10%	59%
CN(C)c1cc(NC(=O)Nc2ccccc2)c2ccccc2n1	100%	98%	11%
CNC(=O)c1cc(S(=O)(=O)N2CCN(c3ccccn3)CC2)c(C)s1	91%	52%	0%
S=c1nc(-c2ccccc2)n2ccsc2n1	95%	0%	3%
NC1=NC2(CCCCC2)N(OCCCCCCc2ccccc2)C(N)=N1	100%	69%	73%
O=C(Nc1ccccc1)N(Cc1ccccc1-c1cccc(CNC2CCCC2)c1)C1CCN(Cc2ccccc2)CC1.O=C(O)C(F)(F)F	100%	84%	36%
CC(C)(C)OC(=O)NCC(=O)N(Cc1ccccc1)Cc1ccccc1	97%	93%	0%
N=C(N)NN=CC(=O)Nc1cccc(C(F)(F)F)c1.O=S(=O)(O)O	99%	25%	21%
FC(F)(F)c1ccc2[nH]c(-c3ccc(-c4cccc(CNCC5CCCO5)c4)s3)nc2c1.O=C(O)C(F)(F)F (stereo not given)	99%	99%	37%
Nc1cc(/C=C/c2ccc([N+](=O)[O-])s2)nc2ccccc12	98%	48%	89%
O=C(NCC1CC1)C1CCN(C(c2ccccc2)c2nc3ccccc3s2)CC1 (stereo not given)	92%	49%	0%
CCN(CC)c1ccc(C=CC(=O)NCCN2CCC(N(C)C3CCCCC3C)CC2)cc1 (stereo not given)	88%	18%	29%
